# In PubChem BioAssay (Tox21):
# Results filed as inconclusive are left out. A call without a number means that no potency is given here. Unmarked numbers belong to inactive results. Activity calls are given as the source filed them. Calls follow the shape of the dose curve; as a rule, active = well fitted curve in the direction sought with a large enough effect in the repeat runs; inconclusive = weak or mixed curves; inactive = no such curve, though single readings can be large; an effect the other way counts as inactive or inconclusive.
# Experiments:
# [1] = qHTS RealTime-Glo MT Cell Viability Assay in HEK293 cells - 16 hour (AID 1224872); also: top concentration of the series differs between compounds; nearly all actives have a fitted effect of over 50% in size
# How it was run: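 Viability tracked continuously by luminescence as live cells reduce a prosubstrate for NanoLuc; HEK293 cells preincubated 5 h, compound-treated at 37 C, and read at 0, 8, 16, 24, 32 and 40 h.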
# [2] = qHTS RealTime-Glo MT Cell Viability Assay in HEK293 cells - 40 hour (AID 1224874); details: RealTime-Glo luminescence; max response: active compounds read low; also: nearly all actives have a fitted effect of over 50% in size; also: potency is read from the fitted curve at half-maximal effect
# How it was run: (§1)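 Measured as luminescence from the same continuously cultured HEK293 wells at successive time points (0, 8, 16, 24, 32, 40 h) after compound addition. Reagent present from seeding; dosing at 5 h; incubation 37 C.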
# [3] = A CellTox Green Cytotoxicity Assay to monitor cytotoxicity in HepG2 cells - 16 hour (AID 1224876); also: nearly all actives have a fitted effect of over 45% in size
# How it was run: (§2)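 Fluorescent DNA-binding dye, 600 HepG2 cells/well, 5 h preincubation then compound in DMSO; same plates read at 0–40 h, 37 C.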
# [4] = qHTS RealTime-Glo MT Cell Viability Assay in HepG2 cells - 32 hour (AID 1224877); also: nearly all actives have a fitted effect of over 55% in size; also: potency is read from the fitted curve at half-maximal effect
# How it was run: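 Viability was tracked continuously by NanoLuc luminescence from prosubstrate reduced by living HepG2 cells, at successive time points over 40 h of compound exposure. Cells with reagent were preincubated 5 h at 37 °C before compound addition.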
# [5] = qHTS RealTime-Glo MT Cell Viability Assay in HEK293 cells - 0 hour (AID 1224880); also: top concentration of the series differs between compounds; nearly all actives have a fitted effect of over 45% in size
# How it was run: as §1
# [6] = qHTS RealTime-Glo MT Cell Viability Assay in HepG2 cells - 8 hour (AID 1224873); also: nearly all actives have a fitted effect of over 55% in size
# How it was run: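 HepG2 cells mixed with RealTime-Glo MT reagents (NanoLuc plus cell-permeant prosubstrate) were seeded at 600 cells/well, incubated 5 h at 37 C/5% CO2, then pinned with compounds in DMSO; nonlytic luminescence tracked viability during 40 h treatment.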
# [7] = A CellTox Green Cytotoxicity Assay to monitor cytotoxicity in HEK293 cells - 24 hour (AID 1224875); also: series mostly up to about 77 µM; nearly all actives have a fitted effect of over 45% in size
# How it was run: (§3)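 Homogeneous no-lysis format: HEK293 cell suspension mixed with CellTox Green reagent, seeded, incubated 5 h at 37 C/5% CO2, then dosed by pintool with compound in DMSO.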
# [8] = A CellTox Green Cytotoxicity Assay to monitor cytotoxicity in HepG2 cells - 24 hour (AID 1224878); also: nearly all actives have a fitted effect of over 45% in size; also: potency is read from the fitted curve at half-maximal effect
# How it was run: as §2
# [9] = A CellTox Green Cytotoxicity Assay to monitor cytotoxicity in HepG2 cells - 40 hour (AID 1224879); also: nearly all actives have a fitted effect of over 40% in size; also: potency is read from the fitted curve at half-maximal effect
# How it was run: as §2
# [10] = A CellTox Green Cytotoxicity Assay to monitor cytotoxicity in HEK293 cells - 32 hour (AID 1224881); also: nearly all actives have a fitted effect of over 40% in size
# How it was run: as §3
smiles,measurement,setting,value
C=CCCCCCCCCO,Potency,[1],inactive
same,max response,[2],-15.3%
same,Potency,[3],inactive
same,Potency,[4],inactive
same,outcome,[5],inactive
CCCC(CCC)(C(=O)OCC)C(=O)OCC,outcome,[6],inactive
same,max response,[2],0.553%
same,Potency,[7],inactive
same,Potency,[3],inactive
same,Potency,[4],inactive
same,Potency,[8],inactive
same,Potency,[9],inactive
same,outcome,[5],inactive
same,Potency,[10],inactive
FC(F)(F)C(Cl)(Cl)Cl,Potency,[1],inactive
same,Potency,[7],inactive
same,Potency,[3],inactive
same,Potency,[4],inactive
same,Potency,[8],inactive
same,Potency,[9],inactive
same,outcome,[5],inactive
same,Potency,[10],inactive
CCCNC(C)(C)COC(=O)c1ccccc1,outcome,[6],inactive
same,max response,[2],2.27%
same,Potency,[7],inactive
same,Potency,[3],inactive
same,Potency,[4],inactive
same,Potency,[8],inactive
same,Potency,[9],inactive
same,outcome,[5],inactive
same,Potency,[10],inactive
CC1=NN(c2cc(Cl)c(S(=O)(=O)O)cc2Cl)C(=O)C1N=Nc1ccc(S(=O)(=O)O)cc1 (configuration not stated),Potency,[1],inactive
same,max response,[2],4.23%
same,Potency,[7],inactive
same,Potency,[4],inactive
same,Potency,[10],inactive
C=CC1CO1 (configuration not stated),Potency,[1],inactive
same,Potency,[7],inactive
same,Potency,[3],inactive
same,Potency,[4],inactive
same,Potency,[8],inactive
same,Potency,[9],inactive
same,outcome,[5],inactive
same,Potency,[10],inactive
O=Cc1ccc(O)c(O)c1O,Potency,[1],inactive
same,max response,[2],1.24%
same,Potency,[3],inactive
same,Potency,[4],inactive
same,outcome,[5],inactive
same,Potency,[10],inactive
C[C@@H]1CN(c2c(F)c(N)c3c(=O)c(C(=O)O)cn(C4CC4)c3c2F)C[C@H](C)N1,"viability change, negative = cytotoxic",[6],0.974% [at 15.8 µM]
same,max response,[2],-0.345%
same,activity change,[7],"0.48% [at 15.8 µM, active compounds read high]"
same,cytotoxicity increase,[3],-2.88% [at 15.8 µM]
same,"activity change, negative = cytotoxic",[4],1.06% [at 15.8 µM]
same,cytotoxicity,[8],-3.54% [at 15.8 µM]
same,cytotoxicity increase,[9],-1.78% [at 15.8 µM]
same,"activity change, negative = cytotoxicity",[5],-2.5% [at 15.8 µM]
same,cytotoxicity increase,[10],5.84% [at 15.8 µM]
COC(=O)N[C@H](C(=O)N[C@@H](Cc1ccccc1)[C@@H](O)CN(Cc1ccc(-c2ccccn2)cc1)NC(=O)[C@@H](NC(=O)OC)C(C)(C)C)C(C)(C)C,Potency,[1],inactive
same,max response,[2],-6.22%
same,Potency,[7],inactive
same,Potency,[4],inactive
same,outcome,[5],inactive
same,Potency,[10],inactive
O=c1[nH]c(=O)n([C@H]2C[C@H](O)[C@@H](CO)O2)cc1C(F)(F)F,outcome,[6],inactive
same,max response,[2],-15%
same,Potency,[7],inactive
same,Potency,[3],inactive
same,Potency,[4],inactive
same,Potency,[8],inactive
same,Potency,[9],19000 nM (active)
same,outcome,[5],inactive
same,Potency,[10],inactive
O=C1CCCc2ccccc21,outcome,[6],inactive
same,max response,[2],23.3%
same,Potency,[7],inactive
same,Potency,[3],inactive
same,Potency,[4],inactive
same,Potency,[8],inactive
same,Potency,[9],inactive
same,outcome,[5],inactive
same,Potency,[10],inactive
FC(F)(F)C(F)(F)C(F)(F)C(F)(F)C(F)(F)C(F)(F)C(F)(F)C(F)(F)Br,outcome,[6],inactive
same,max response,[2],-0.235%
same,Potency,[7],inactive
same,Potency,[3],inactive
same,Potency,[4],inactive
same,Potency,[8],inactive
same,Potency,[9],inactive
same,outcome,[5],inactive
same,Potency,[10],inactive
CCC(=O)Nc1ccc(O)cc1,outcome,[6],inactive
same,max response,[2],2.18%
same,Potency,[7],inactive
same,Potency,[3],inactive
same,Potency,[4],inactive
same,Potency,[8],inactive
same,Potency,[9],inactive
same,outcome,[5],inactive
same,Potency,[10],inactive
Cn1cnc2c(F)c(Nc3ccc(Br)cc3Cl)c(C(=O)NOCCO)cc21,outcome,[6],inactive
same,max response,[2],-9.97%
same,Potency,[7],inactive
same,Potency,[4],535 nM (active)
same,Potency,[8],30.1 nM (active)
same,Potency,[9],37.9 nM (active)
same,outcome,[5],inactive
same,Potency,[10],inactive
CCC1(C)NC(=O)NC1=O (configuration not stated),outcome,[6],inactive
same,max response,[2],-2.11%
same,Potency,[7],inactive
same,Potency,[4],inactive
same,outcome,[5],inactive
same,Potency,[10],inactive
CC/C=C\CCOC(=O)C(C)C,outcome,[6],inactive
same,max response,[2],-2.11%
same,Potency,[7],inactive
same,Potency,[3],inactive
same,Potency,[4],inactive
same,Potency,[8],inactive
same,Potency,[9],inactive
same,outcome,[5],inactive
same,Potency,[10],inactive
Cc1ccc([N+](=O)[O-])cc1Cl,Potency,[1],inactive
same,max response,[2],0.878%
same,Potency,[3],inactive
same,Potency,[4],inactive
same,Potency,[8],inactive
same,Potency,[9],inactive
same,outcome,[5],inactive
same,Potency,[10],inactive
Cc1c(N)cccc1N,outcome,[6],inactive
same,max response,[2],12.2%
same,Potency,[7],inactive
same,Potency,[3],inactive
same,Potency,[4],inactive
same,Potency,[8],inactive
same,Potency,[9],inactive
same,outcome,[5],inactive
same,Potency,[10],inactive
O=C(O)[C@@H]1CSCN1,outcome,[6],inactive
same,max response,[2],2.01%
same,Potency,[7],inactive
same,Potency,[3],inactive
same,Potency,[4],inactive
same,Potency,[8],inactive
same,Potency,[9],inactive
same,outcome,[5],inactive
same,Potency,[10],inactive
Cc1cc2c(s1)Nc1ccccc1N=C2N1CCN(C)CC1,outcome,[6],inactive
same,max response,[2],3.41%
same,Potency,[7],inactive
same,Potency,[3],inactive
same,Potency,[4],inactive
same,Potency,[8],inactive
same,Potency,[9],inactive
same,outcome,[5],inactive
same,Potency,[10],inactive
NC1=NCC2c3ccccc3Cc3ccccc3N12 (configuration not stated),Potency,[1],inactive
same,max response,[2],-13.1%
same,Potency,[7],inactive
same,Potency,[3],inactive
same,Potency,[4],inactive
same,Potency,[8],inactive
same,Potency,[9],inactive
same,outcome,[5],inactive
same,Potency,[10],inactive
Cc1nc(N)nc(N)c1-c1ccc(Cl)c(Cl)c1,outcome,[6],inactive
same,Potency,[2],1070 nM (active)
same,Potency,[7],inactive
same,Potency,[3],inactive
same,Potency,[4],inactive
same,Potency,[8],inactive
same,Potency,[9],inactive
same,outcome,[5],inactive
same,Potency,[10],inactive
